45 molecules from PMC4336329 (PLoS ONE, 2015) can be followed below.

Each structure is given as a SMILES string. In all, about 310,000 compounds went through this assay and about 14,000 (4.5%) showed an effect of 50% or more. The effect is printed as a negative number. What follows is part of a selection rich in strong results, with near analogues and random picks from the rest.
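Also: peak tail current of the secondary pulse compared with the same well before compound.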

For this test, the target named is human ether-à-go-go-related gene (hERG) potassium channel (human, UniProt Q12809). Kind of test: primary screen, population patch clamp on CHO cells stably expressing hERG; higher = less effect of the substance.
Sequence of human ether-à-go-go-related gene (hERG) potassium channel (Q12809 whole entry, looked up): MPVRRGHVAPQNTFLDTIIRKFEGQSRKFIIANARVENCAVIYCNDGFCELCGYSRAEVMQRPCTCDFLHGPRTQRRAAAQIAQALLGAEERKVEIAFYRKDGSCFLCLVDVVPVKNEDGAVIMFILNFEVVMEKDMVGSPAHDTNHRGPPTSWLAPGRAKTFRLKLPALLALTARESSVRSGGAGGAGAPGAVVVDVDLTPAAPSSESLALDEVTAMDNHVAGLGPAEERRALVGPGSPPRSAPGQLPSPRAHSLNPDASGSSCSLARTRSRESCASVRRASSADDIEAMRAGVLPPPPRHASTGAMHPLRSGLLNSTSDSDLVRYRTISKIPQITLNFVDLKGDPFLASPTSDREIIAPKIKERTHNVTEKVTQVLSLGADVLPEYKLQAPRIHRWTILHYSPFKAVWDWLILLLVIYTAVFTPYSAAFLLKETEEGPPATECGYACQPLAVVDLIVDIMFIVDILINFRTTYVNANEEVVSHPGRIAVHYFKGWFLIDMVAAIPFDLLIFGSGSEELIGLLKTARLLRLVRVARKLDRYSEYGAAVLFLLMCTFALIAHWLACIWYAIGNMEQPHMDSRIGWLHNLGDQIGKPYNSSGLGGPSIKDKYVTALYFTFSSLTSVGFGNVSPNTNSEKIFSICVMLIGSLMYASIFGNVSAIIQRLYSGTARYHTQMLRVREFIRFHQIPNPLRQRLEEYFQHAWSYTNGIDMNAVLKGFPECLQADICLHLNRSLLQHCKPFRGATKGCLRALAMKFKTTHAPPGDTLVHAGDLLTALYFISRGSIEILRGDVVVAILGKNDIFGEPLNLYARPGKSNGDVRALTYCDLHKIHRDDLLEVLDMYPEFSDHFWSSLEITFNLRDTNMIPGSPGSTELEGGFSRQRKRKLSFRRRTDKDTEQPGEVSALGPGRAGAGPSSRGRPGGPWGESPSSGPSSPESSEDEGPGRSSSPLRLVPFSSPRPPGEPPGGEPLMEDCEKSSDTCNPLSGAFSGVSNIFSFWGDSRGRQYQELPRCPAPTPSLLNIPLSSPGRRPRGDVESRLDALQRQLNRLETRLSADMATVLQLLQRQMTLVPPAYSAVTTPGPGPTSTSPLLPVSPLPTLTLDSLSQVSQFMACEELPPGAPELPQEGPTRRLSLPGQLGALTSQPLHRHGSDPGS
With `Cc1ccc(-c2nn(CC(=O)NN3CCOCC3)c(=O)c3ccccc23)cc1`, the “hERG current change (%, negative = inhibition) at 10uM” value stood at -1.66%.

In the case of `COC(=O)c1cc(NC(=O)CCc2c(C)nc3ncnn3c2C)cc(C(=O)OC)c1`, the “hERG current change (%, negative = inhibition) at 10uM” value is listed as -36.1%.

As for `CCOc1ccc(C(C)=O)cc1N1C(=O)C2C3C=CC(C3)C2C1=O` (stereo not drawn), the “hERG current change (%, negative = inhibition) at 10uM” value was 8.85%.

For `CCOCCCN(C)C1CCN(C(=O)c2oc3ccccc3c2NC(=O)c2cccc([N+](=O)[O-])c2)CC1`, the “hERG current change (%, negative = inhibition) at 10uM” value is on record as -79.7%.

Turning to `O=C(C[n+]1ccc2c(c1)nnn2-c1ccccc1)c1ccc(Cl)cc1.[Br-]`, the “hERG current change (%, negative = inhibition) at 10uM” value was -69%.

`COc1ccccc1C(=O)NC(=O)CSc1nc2nc(C)cc(C)n2n1`: the “hERG current change (%, negative = inhibition) at 10uM” value was found to be 0.704%.

Consider `O=C(C#Cc1ccccc1)Nc1ccc(F)cc1`, for which the “hERG current change (%, negative = inhibition) at 10uM” value is 10.1%.

On to `CC(=O)Oc1ccc2nc(CN3C(=O)c4ccc([N+](=O)[O-])cc4C3=O)oc(=O)c2c1`, for which the “hERG current change (%, negative = inhibition) at 10uM” value was 10%.

For the molecule `Cc1ccc(OCc2nnc(SCc3ccc(C#N)cc3)n2-c2ccc(C)cc2)cc1`, the “hERG current change (%, negative = inhibition) at 10uM” value was -29.6%.

As for `OCCC1CN(Cc2cccn2-c2cccnc2)CCN1C1CCCCC1` (stereo not drawn), the “hERG current change (%, negative = inhibition) at 10uM” value is -28.1%.

`COc1cc(C(=O)Nc2ccccc2N2CCOCC2)ccc1OCc1c(C)noc1C`: the “hERG current change (%, negative = inhibition) at 10uM” value is given as -28.8%.

As to `C/C(=N/Nc1nc(C)cc(C)n1)c1ccc(Br)cc1`, the “hERG current change (%, negative = inhibition) at 10uM” value is -14.9%.

As to `CCN(CC)CCNS(=O)(=O)c1ccc(Cl)cc1.Cl`, the “hERG current change (%, negative = inhibition) at 10uM” value was -12.9%.

As for `COc1cccc(-c2ccc3nnc(SCC(=O)N4CCOCC4)n3n2)c1`, the “hERG current change (%, negative = inhibition) at 10uM” value is on record as -6.27%.

`CCN1CCN(c2nnc(-c3ccc(C)cc3)c3ccccc23)CC1`: the “hERG current change (%, negative = inhibition) at 10uM” value is listed as -66.5%.

Consider `Cc1ccc(C)c(CN2CCCN(C(=O)Cn3ncc4c3-c3ccccc3OC4)C2)c1`, for which the “hERG current change (%, negative = inhibition) at 10uM” value stood at -2.82%.

As for `COc1ccc(C(=O)c2cnc[nH]2)cc1OC`, the “hERG current change (%, negative = inhibition) at 10uM” value stood at 10.9%.

Regarding `CC(C)(C)C(=O)Nc1ccccc1N1CCN(C(=O)c2ccc(Cl)cc2)CC1`, the “hERG current change (%, negative = inhibition) at 10uM” value was determined as -48.2%.

Regarding `Cc1ccc(NC(=O)N2CCC(C(=O)NCc3ccc(F)cc3)CC2)cc1`, the “hERG current change (%, negative = inhibition) at 10uM” value was -52.2%.

With `COc1cc(/C=N/n2cnnc2)ccc1OS(=O)(=O)c1ccccc1[N+](=O)[O-]`, the “hERG current change (%, negative = inhibition) at 10uM” value is reported as -51%.

In the case of `O=C(CN1CCOc2ccccc21)NCc1cccs1`, the “hERG current change (%, negative = inhibition) at 10uM” value is reported as 8.26%.

`COC(=O)Cn1c2nc3ccccc3nc2c2cccc(C)c21`: the “hERG current change (%, negative = inhibition) at 10uM” value was determined as 9.86%.

For `COc1cccc(C(=O)CSc2nc3ccccc3n2CC(=O)N(C(C)C)C(C)C)c1`, the “hERG current change (%, negative = inhibition) at 10uM” value is recorded as -5.36%.

For `CCCCc1c(C)nc2ccccc2c1SCCC(=O)O`, the “hERG current change (%, negative = inhibition) at 10uM” value is given as 14.8%.

`C=C(C)Cn1c(SCCN2CCOCC2)nc2c1c(=O)[nH]c(=O)n2C`: the “hERG current change (%, negative = inhibition) at 10uM” value is on record as -4.61%.

For `O=C(Nc1ccccc1F)C1(c2ccccc2)CC1(Cl)Cl` (stereo not drawn), the “hERG current change (%, negative = inhibition) at 10uM” value is -70%.

For the molecule `CCCCOc1ccc(C(=O)N(CC)CC(=O)NCc2cccs2)cc1`, the “hERG current change (%, negative = inhibition) at 10uM” value was -19.1%.

With `O=C(NNC(=S)Nc1ccc(Cl)cc1Cl)C1CC1`, the “hERG current change (%, negative = inhibition) at 10uM” value is -24%.

For `N#C/C(=C/c1ccc(Br)s1)C(=O)NCCc1c[nH]c2ccccc12`, the “hERG current change (%, negative = inhibition) at 10uM” value is reported as 18.8%.

On to `CCn1c(SCC(=O)Nc2ccc(C(C)=O)cc2)nc2nc3c(cc2c1=O)COC(C)(C)C3`, for which the “hERG current change (%, negative = inhibition) at 10uM” value was found to be 13.8%.

For `COC(=O)C1CCN(C(=O)c2sc3nc(-c4ccc(F)cc4)cn3c2C)CC1`, the “hERG current change (%, negative = inhibition) at 10uM” value was -59.5%.

On to `CCOC(=O)N1CCC(N2Cc3cccc(C(=O)Nc4cc(F)ccc4F)c3C2=O)CC1`, for which the “hERG current change (%, negative = inhibition) at 10uM” value is listed as -23.1%.

As for `COc1ccccc1C1CCN(c2cc(O)ccc2[N+](=O)[O-])CC1`, the “hERG current change (%, negative = inhibition) at 10uM” value came out at 4.65%.

In the case of `COc1cc(C(=O)OCC(=O)NC(C)CCc2ccccc2)cc(OC)c1OC` (stereo not drawn), the “hERG current change (%, negative = inhibition) at 10uM” value was 9.14%.

For the molecule `CC(=O)N1N=C(c2ccc(NS(=O)(=O)c3ccccc3)cc2)CC1c1ccco1` (stereo not drawn), the “hERG current change (%, negative = inhibition) at 10uM” value was -12.2%.

For the molecule `CC(=O)c1ccc(NC(=O)C2CC2c2ccccc2)cc1` (stereo not drawn), the “hERG current change (%, negative = inhibition) at 10uM” value was 3.25%.

For `O=C(NC1CCCCC1)c1ccc(S(=O)(=O)N2CCOCC2)cc1`, the “hERG current change (%, negative = inhibition) at 10uM” value is -2.69%.

Turning to `Cc1ccccc1NCCC(=O)Nc1ccc(F)cc1`, the “hERG current change (%, negative = inhibition) at 10uM” value is recorded as -21.4%.

For `COc1ccc(CCNC(=O)C(=O)NCC2OCCN2S(=O)(=O)c2ccc(OC)cc2)cc1` (stereo not drawn), the “hERG current change (%, negative = inhibition) at 10uM” value is given as -47.3%.

On to `CCOc1ccc(NS(=O)(=O)c2ccc(C(=O)N3CCCCC3)cc2)cc1`, for which the “hERG current change (%, negative = inhibition) at 10uM” value turned out to be -9.46%.

For `Cc1noc(C)c1CSc1nnc(C)c(=O)[nH]1`, the “hERG current change (%, negative = inhibition) at 10uM” value stood at 7.14%.

With `Fc1cccc(Cc2noc(CN3CCN(C4CCc5ccccc5C4)CC3)n2)c1` (stereo not drawn), the “hERG current change (%, negative = inhibition) at 10uM” value is -78.6%.

For the molecule `COC(=O)c1[nH]c2ccc(C)cc2c1NC(=O)CCN1CCN(Cc2ccc3c(c2)OCO3)CC1`, the “hERG current change (%, negative = inhibition) at 10uM” value was -66.1%.

Regarding `COc1ccc(OC)c(/C=N/NC(=O)CCc2n[nH]c(=O)[nH]c2=O)c1`, the “hERG current change (%, negative = inhibition) at 10uM” value stood at 4.8%.

For `Cc1ccc(NC(=O)CCC(=O)Nc2ccc(C)cc2)cc1`, the “hERG current change (%, negative = inhibition) at 10uM” value amounted to 12.2%.
